# Test results as given in the supplement of paper PMC6555819.
# Test system: VDR:RXRa (NR concentration 270 nM, RXRa partner concentration 90 nM)
# Assay: PBM binding z-score (relative to random genomic background probes); higher = stronger binding; sequences stand for … in GC…GCGATTGACAGCGTAGAATGAAGG
# Description: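 Protein-binding microarray (Agilent 4x180K custom design, double-stranded 60-nt probes: 5' GC cap, 34-nt variable region, 24-nt constant primer region; full probe sequence given). Purified or IVT nuclear receptor:RXRα heterodimers (3:1 NR:RXRα, mostly 270:90 nM) or homodimers were incubated for 1 h in PBS with 2% milk and no ligand, then detected with Alexa488 antibodies. Fluorescence from o1-orientation probes (~5 replicates averaged) was converted to z-scores against 500 random hg19 background probes. Variable regions are seed direct-repeat (DR0–DR5) sites, all their single-nucleotide variants and half-site ablations.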
row,Sequence,PBM binding z-score
1,CCAGACAGGTAAGAAGGTAACTCAGCCTCGATTA,0.00354
2,TCGAGTAGGTTCGTCGGGGCATTCAGCCAACATA,1.79
3,TCTTGTAGATCAACAGGAGGATAAGAAAGATCGA,0.0724
4,AGTCAAAGTTCAGGACTAGGTAACGTAAAGCACG,2.4
5,ATCTCTAGGTAAAAGTTCAGTGACTCCCGAGGAT,1.71
6,TCTCGTAGATCAAAGGTTAAGAAAGCCGAAGCCT,1.24
7,CTTATTAGTTGACCATAAGGGCAACCGAAGCTCG,0.523
8,CCCAGTTGGTCAAGGTCACACACGCTATAGGTAC,4.58
9,CGTCAAAGTTCAAGGTAACGCAACAGAAAGCAGC,3.67
10,CGAACTAGGTCAAGGACTGTGAATCTCCGCACGC,1.17
11,CAAACTAGGTCACCGGAAGGTCACAGTCCGCATG,5.64
12,CCAGACAGGTGAGAATGTAACTCAGCCTCGATTA,-0.0872
13,ATCTCTAGGTAACCAAGTTCAGTTAATGCCGAAC,4.33
14,ATATGTAGGTTAAGGGTCATTCATGTTGGTTCGC,5.08
15,CGTCCAAGGTCATAGGTCAGTGAAGAGATGACGG,5.32
16,GCTAGTTGGTCAGTAAAAGGTCACCCACCGGTCG,3.44
17,TCAGACAGGTAAAGGTAACTCAGGTACGCAGTCG,1.44
18,TTACCAAGGCGAAGGTCGTTGATCCCTCTGTAGA,0.836
19,ACTATTAGTTGACTTAGGGCTACCGATACGACGC,-0.0525
20,ATCTCTAGGTATAGATAGTTCAGTGAATGCAAAT,0.666

row,Sequence,PBM binding z-score
1,AGAACGAGGGGACGCTGAGTTGATAGCAGAGTAG,0.464
2,CAAACTAGGTCAAGGTCAAAATCGGTTTGTGCCA,4.7
3,TCTTGTAGATCAGCAGTTTAAGAAAGCTGGCCAA,-0.0839
4,CCAACTGGGCCAAGGTCATTGATCAGTCAAAGCA,3.1
5,CGAACTAGGTCAATGACAGGACAGTGAATAGTAA,1.38
6,CCAGACAGGTGAAACGTAACTCAGTCTGGTACGC,-0.217
7,TAAATGAGGTTAAAGATCAGGGAACGTGGCGTCG,2.22
8,CCTACTGGGCCAAGGTAATTGATCAGTCAAAGCA,-0.552
9,CCTACTTGGCCATTCAGAGGTCATTGATCATATG,4.04
10,CAAACTAGGTGAAGGTCAAAGTCGGTTTGTGCCA,3.79
11,GGAACGAGGGCATTCGAGTTGAGAGCATGGCGAT,3.07
12,TAGCCTAGGTCAGATCGGGCCAGTATACGCTATA,0.518
13,ACTATTAGTTGAGACGAGCGCAACCGATAGGTTG,-0.385
14,TCAGACAGGTGAGGGTAACTCAGGTACGCAGTCG,0.677
15,CCTACTGGGCCATTCACAGGTCATTGATCATATG,1.72
16,GATACAGGGTCAAGGCCAGGGTACGCGTATTGAT,4.71
17,ACAGACAGGTGAGGAAGGTAACTCAGGCTATCAT,0.159
18,CTCGAAAGGTCGCTTGAGGTGAGTATACGGATAA,3.4
19,CTCGAAAGGGCGGTTGAGGTGAGTATACGGATAA,-0.045
20,ATCGAAAGGTCGTGAGGTGAGTATTCAGAAAGGC,3.7
